Data as given in PubChem BioAssay (NCI).
The panel holds about 79,000 compounds, 15% with a hit somewhere; the sample as a whole holds those more often. Active and inactive are the calls of the source. Cut-off read from the data, not from the text of the source: active = growth inhibition above about 70%; inactive = the rest.

Tests used:
[1] = NCI Yeast Anticancer Drug Screen. Data for the rad52 strain (AID 147);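 note: 0% = growth of vehicle-treated control cultures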; conditions: S. cerevisiae rad52 mutant growth inhibition, active compounds read high
In short: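 Compounds are applied to a genetically defined yeast strain lacking normal DNA damage repair, and inhibition of growth is expressed relative to cultures given vehicle only.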

[2] = NCI Yeast Anticancer Drug Screen. Data for the wt1 strain (AID 149);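 note: 0% = growth of vehicle-treated wt1 cultures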; conditions: S. cerevisiae wt1 strain (SPY 50644) growth inhibition, active compounds read high
In short: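 Vehicle-normalised growth inhibition; strain wt1; compound exposure.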

[3] = NCI Yeast Anticancer Drug Screen. Data for the rad50EPP+ strain (AID 151);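 note: 0% = growth of vehicle-treated control cultures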; conditions: S. cerevisiae rad50 mutant strain, active compounds read high
In short: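 Compounds were applied to the rad50EPP+ yeast strain, which bears a defined DNA repair alteration, and growth inhibition was determined relative to vehicle-treated cultures.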

[4] = NCI Yeast Anticancer Drug Screen. Data for the mgt1 strain (AID 153); conditions: S. cerevisiae mgt1 mutant growth inhibition, active compounds read high
In short: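 Strain: mgt1 yeast, one of a set carrying defined DNA damage repair or cell cycle control alterations. Compound-treated growth compared with vehicle.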

[5] = NCI Yeast Anticancer Drug Screen. Data for the rad50 strain (AID 155);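 note: 0% = growth of vehicle-only cultures of the same strain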; conditions: S. cerevisiae rad50 strain growth inhibition, active compounds read high
In short: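 A DNA repair-deficient yeast mutant serves as the test organism; compound-induced growth inhibition is calculated against vehicle-treated cells.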

[6] = NCI Yeast Anticancer Drug Screen. Data for the mec2-1 strain (AID 157); conditions: S. cerevisiae mec2-1 strain, active compounds read high
In short: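 Strain: mec2-1 (DNA repair/cell cycle alteration). Compound exposure, then growth measured; inhibition expressed relative to vehicle.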

[7] = NCI Yeast Anticancer Drug Screen. Data for the rad14 strain (AID 159);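 note: 0% = growth of vehicle-treated control cultures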; conditions: S. cerevisiae rad14 strain growth inhibition, active compounds read high
In short: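 Vehicle-treated cultures served as the baseline for growth inhibition of a DNA repair-mutant yeast strain exposed to each compound.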

[8] = NCI Yeast Anticancer Drug Screen. Data for the sgs1 mgt1 strain (AID 161);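 note: 0% = growth of cultures given vehicle only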; conditions: S. cerevisiae sgs1 mgt1 strain, active compounds read high
In short: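 Inhibition of yeast growth, normalised to vehicle-treated controls, is reported for a strain bearing genetic alterations in DNA damage repair.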

[9] = NCI Yeast Anticancer Drug Screen. Data for the cln2 rad14 strain (AID 165);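 note: 0% = growth equal to vehicle treated cultures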; conditions: S. cerevisiae cln2 rad14 strain, active compounds read high
In short: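 Compounds are applied to the cln2 rad14 yeast strain, and growth is then compared with that of vehicle-treated cultures to give inhibition.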

[10] = NCI Yeast Anticancer Drug Screen. Data for the bub3 strain (AID 167); conditions: S. cerevisiae bub3 mutant strain, active compounds read high
In short: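 Inhibition values come from growth of compound-treated mutant yeast normalised to vehicle-treated controls.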

[11] = NCI Yeast Anticancer Drug Screen. Data for the wt2 strain (AID 169);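 note: 0% = growth of vehicle-treated yeast cultures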; conditions: S. cerevisiae wt2 strain growth inhibition, active compounds read high
In short: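 This strain belongs to a panel of yeast strains with defined genetic alterations in DNA damage repair or cell cycle control. Compounds are applied, and growth inhibition is measured against vehicle-treated cultures.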

[12] = NCI Yeast Anticancer Drug Screen. Data for the mlh1 strain (AID 171);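 note: 0% = growth of vehicle-treated control cultures of the same strain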; conditions: S. cerevisiae mlh1 strain growth inhibition, active compounds read high
In short: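 Growth of the mutant yeast strain after compound exposure, expressed as inhibition relative to vehicle-only controls.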

[13] = NCI Yeast Anticancer Drug Screen. Data for the sgs1 strain (AID 173);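 note: 0% = growth of vehicle-only control cultures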; conditions: S. cerevisiae sgs1 mutant, active compounds read high
In short: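 Growth of a yeast strain bearing a defined genetic alteration is measured after compound treatment. Inhibition is expressed relative to vehicle-only controls.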

[14] = NCI Yeast Anticancer Drug Screen. Data for the mlh1 rad18 strain (AID 175); conditions: S. cerevisiae mlh1 rad18 strain growth inhibition, active compounds read high
In short: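 Read-out is yeast growth inhibition, calculated against vehicle-only controls. The compound was applied to a strain engineered with DNA damage repair alterations.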

[15] = NCI Yeast Anticancer Drug Screen. Data for the CLN2oe strain (AID 163);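 note: 0% = growth of vehicle-only control cultures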; conditions: S. cerevisiae CLN2oe strain, active compounds read high
In short: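 Growth of a genetically modified yeast strain is measured after compound exposure and compared with cultures given vehicle alone.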

[16] = NCI Yeast Anticancer Drug Screen. Data for the rad18 strain (AID 177); conditions: S. cerevisiae rad18 mutant growth inhibition, active compounds read high
In short: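 Growth of the mutant yeast strain after compound exposure, normalised to vehicle-only cultures.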

[17] = at 5.0 µM (retest, dose inferred, filed as 0.5)
[18] = at 50.0 µM (retest, dose inferred, filed as 5.0)

Measured: growth inhibition

O=C1C=C(Br)C(=O)c2ccccc21
inactive: [1]; at 1.2 µM 6% | [1]; at 3.7 µM 19% | [2]; at 1.2 µM 10% | [2]; at 3.7 µM 23% | [3]; at 1.2 µM 19% | [3]; at 3.7 µM 39% | [4]; at 1.2 µM 11% | [4]; at 3.7 µM 18% | [5]; at 1.2 µM 9% | [5]; at 3.7 µM 46% | [5]; [17] 27% | [6]; at 1.2 µM 17% | [6]; at 3.7 µM 37% | [6]; [17] 39% | [7]; at 1.2 µM 10% | [7]; at 3.7 µM 24% | [8]; [17] 57% | [9]; [17] 5% | [10]; at 1.2 µM 22% | [10]; at 3.7 µM 44% | [11]; at 1.2 µM 13% | [11]; at 3.7 µM 28% | [12]; at 1.2 µM 8% | [12]; at 3.7 µM 11% | [13]; at 1.2 µM 8% | [13]; at 3.7 µM 19% | [14]; [17] 53%
active: [1]; at 11.0 µM 94% | [1]; at 33.0 µM 99% | [1]; at 100.0 µM 99% | [2]; at 11.0 µM 73% | [2]; at 33.0 µM 99% | [2]; at 100.0 µM 99% | [3]; at 11.0 µM 95% | [3]; at 33.0 µM 99% | [3]; at 100.0 µM 98% | [4]; at 11.0 µM 96% | [4]; at 33.0 µM 99% | [4]; at 100.0 µM 99% | [5]; at 11.0 µM 98% | [5]; at 33.0 µM 99% | [5]; [18] 99% | [5]; at 50.0 µM 99.2% | [5]; at 100.0 µM 99% | [6]; at 11.0 µM 97% | [6]; at 33.0 µM 99% | [6]; [18] 99% | [6]; at 50.0 µM 99.2% | [6]; at 100.0 µM 99% | [7]; at 11.0 µM 98% | [7]; at 33.0 µM 99% | [7]; at 100.0 µM 99% | [8]; [18] 99% | [8]; at 50.0 µM 99.2% | [9]; [18] 99% | [9]; at 50.0 µM 99.1% | [10]; [17] 86% | [10]; at 11.0 µM 99% | [10]; at 33.0 µM 99% | [10]; [18] 99% | [10]; at 50.0 µM 99% | [10]; at 100.0 µM 99% | [11]; at 11.0 µM 90% | [11]; at 33.0 µM 99% | [11]; at 100.0 µM 99% | [12]; at 11.0 µM 98% | [12]; at 33.0 µM 99% | [12]; at 100.0 µM 99% | [13]; at 11.0 µM 93% | [13]; at 33.0 µM 99% | [13]; at 100.0 µM 99% | [14]; [18] 99% | [14]; at 50.0 µM 99.1%

COc1ccc2cc(C(C)C(=O)N3CCOC3=O)ccc2c1 (stereo unspecified)
active: [10]; [18] 75% | [14]; [18] 78%
inactive: [1]; at 1.2 µM -9% | [1]; at 3.7 µM -16% | [1]; at 11.0 µM -7% | [1]; at 33.0 µM -8% | [1]; at 100.0 µM 12% | [2]; at 1.2 µM -34% | [2]; at 3.7 µM -34% | [2]; at 11.0 µM -29% | [2]; at 33.0 µM -31% | [2]; at 100.0 µM -22% | [3]; at 1.2 µM 5% | [3]; at 3.7 µM 5% | [3]; at 11.0 µM 7% | [3]; at 33.0 µM 9% | [3]; at 100.0 µM 22% | [4]; at 1.2 µM 5% | [4]; at 3.7 µM 6% | [4]; at 11.0 µM 7% | [4]; at 33.0 µM 21% | [4]; at 100.0 µM 45% | [5]; at 1.2 µM 21% | [5]; at 3.7 µM 24% | [5]; [17] -14% | [5]; at 11.0 µM 15% | [5]; at 33.0 µM 23% | [5]; [18] 27% | [5]; at 50.0 µM 60.6% | [5]; at 100.0 µM 50% | [6]; at 1.2 µM -21% | [6]; at 3.7 µM -28% | [6]; [17] -11% | [6]; at 11.0 µM -27% | [6]; at 33.0 µM -19% | [6]; [18] 9% | [6]; at 50.0 µM 23.9% | [6]; at 100.0 µM 11% | [7]; at 1.2 µM -18% | [7]; at 3.7 µM -20% | [7]; at 11.0 µM -22% | [7]; at 33.0 µM -17% | [7]; at 100.0 µM 50% | [8]; [17] 7% | [8]; [18] 37% | [8]; at 50.0 µM 57.1% | [15]; at 1.2 µM 11% | [15]; at 3.7 µM 5% | [15]; at 11.0 µM -3% | [15]; at 33.0 µM -6% | [15]; at 100.0 µM 11% | [9]; [17] 16% | [9]; [18] 17% | [9]; at 50.0 µM 24.7% | [10]; at 1.2 µM 29% | [10]; at 3.7 µM 25% | [10]; [17] -15% | [10]; at 11.0 µM 24% | [10]; at 33.0 µM 21% | [10]; at 50.0 µM 29.2% | [10]; at 100.0 µM 40% | [11]; at 1.2 µM -41% | [11]; at 3.7 µM -41% | [11]; at 11.0 µM -34% | [11]; at 33.0 µM -28% | [11]; at 100.0 µM -7% | [13]; at 1.2 µM -2% | [13]; at 3.7 µM -12% | [13]; at 11.0 µM -2% | [13]; at 33.0 µM 3% | [13]; at 100.0 µM 27% | [14]; [17] -28% | [14]; at 50.0 µM 44.1% | [16]; at 1.2 µM 13% | [16]; at 3.7 µM 10% | [16]; at 11.0 µM 9% | [16]; at 33.0 µM 4% | [16]; at 100.0 µM 21%

O=c1c2ccccc2nc(-c2ccc(Cl)cc2)n1O
active: [1]; at 1.2 µM 81% | [1]; at 3.7 µM 95% | [1]; at 11.0 µM 96% | [1]; at 33.0 µM 96% | [1]; at 100.0 µM 94% | [2]; at 3.7 µM 89% | [2]; at 11.0 µM 96% | [2]; at 33.0 µM 96% | [2]; at 100.0 µM 96% | [3]; at 3.7 µM 85% | [3]; at 11.0 µM 91% | [3]; at 33.0 µM 91% | [3]; at 100.0 µM 90% | [4]; at 3.7 µM 90% | [4]; at 11.0 µM 94% | [4]; at 33.0 µM 94% | [4]; at 100.0 µM 93% | [5]; at 1.2 µM 80% | [5]; at 3.7 µM 93% | [5]; at 11.0 µM 96% | [5]; at 33.0 µM 95% | [5]; [18] 98% | [5]; at 50.0 µM 97% | [5]; at 100.0 µM 95%
inactive: [2]; at 1.2 µM 61% | [3]; at 1.2 µM 47% | [4]; at 1.2 µM 60% | [5]; [17] 28% | [6]; at 1.2 µM 50% | [6]; at 3.7 µM 56%
